DAX1 inh-1 – DAX1 (NR0B1) inhibitors on StAR promoter, primary screen, cell-based, luminescence, SF-1 (NR5A1), full-length DAX-1; HEK293T StAR-luciferase reporter, SF-1/DAX-1 repression relief; inhibition, % at 6.8 µM; hit rate 1.1% among 370,000; AID 652010, 2013;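 active = inhibition above the mean over all tested compounds plus 3 SD, cut at about 3.6% in these data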;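 note: higher inhibition means more luminescence from relief of DAX-1 repression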
hgDAF12 agonist – H. glycines DAF-12 receptor agonists, primary screen, cell-based, luminescence, HEK293, GAL4 fusion, UAS-luciferase. Nuclear hormone receptor DAF-12 (Heterodera glycines), GAL4 fusion. HEK293 GAL4-hgDAF12 UAS-luciferase reporter, agonist luminescence; normalized to butyrate control. activation, % at 6.8 µM. hit rate 1.8% among 370,000;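 active = activation above a cutoff set at the mean of all screened compounds plus 3 SD, cut at about 10% in these data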
ssDAF12 agonist – S. stercoralis DAF-12 nuclear receptor activators, primary screen, cell-based, luminescence, HEK293, GRIP1 co-expression, lit1-tk-luc; Nuclear hormone receptor DAF-12 (Strongyloides stercoralis); activation, % at 6.8 µM; hit rate 1% among 370,000; AID 652126, 2013; HEK293 ssDAF-12/GRIP1 lit1-tk-luc reporter; % of 3 µM dafachronic acid response;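 active = activation above the mean over all tested compounds plus 3 SD, cut at about 0.9% in these data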
DAX1 inh-2 – DAX1 (NR0B1) inhibitors, primary screen, cell-based, HEK293, Gal4-DAX1, luciferase luminescence; AID 504766, 2011; hit rate 0.99% among 340,000; Nuclear receptor subfamily 0 group B member 1 (Homo sapiens), P51843; inhibition, % at 6.75 µM; HEK293 Gal4-DAX1 luciferase reporter;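 active = inhibition above the mean over all tested compounds plus 3 SD, cut at about 4.2% in these data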;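 note: inhibition shows as a rise in luminescence from relieved DAX1 repression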
Target sequence (P51843 207-470 limits assumed): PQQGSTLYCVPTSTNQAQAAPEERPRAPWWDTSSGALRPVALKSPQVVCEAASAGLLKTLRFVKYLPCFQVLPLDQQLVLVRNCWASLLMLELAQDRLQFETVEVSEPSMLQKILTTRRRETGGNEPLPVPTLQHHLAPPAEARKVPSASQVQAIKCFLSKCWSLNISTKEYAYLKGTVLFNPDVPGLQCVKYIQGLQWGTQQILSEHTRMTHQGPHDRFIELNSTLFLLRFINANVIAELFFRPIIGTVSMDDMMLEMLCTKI
SMARCA2 activ – SMARCA2 (BRM) function activators, primary screen, cell-based, luminescence, high throughput; MG213 cells, MMTV-luciferase reporter, dexamethasone, overnight; activation, % at 9.1 µM; hit rate 1% among 370,000; in the data active = activation above about 7.8%
hcDAF-12 act – H. contortus DAF-12 nuclear receptor activators, primary screen, cell-based, luminescence, HEK293, lit1-tk-luc reporter. HEK293 hcDAF-12 lit1-tk-luc reporter; 0% DMSO, 100% Δ7-dafachronic acid. activation, % at 6.8 µM. hit rate 1.4% among 370,000. AID 652067, 2013;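 active = activation above the mean of all tested compounds plus 3 SD, cut at about 5.5% in these data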
LXR ag – LXR agonists, Gal4 luciferase reporter, confirmation, counter-screen for hcDAF-12 agonist project, cell-based, luminescence, HEK293, H. contortus campaign; 3,400 tested, under 10 active; activation, % at 6.8 µM; shares compounds with hcDAF-12 act; HEK293 Gal4-LXR tk-luc reporter, 24 h; normalized: DMSO 0%, positive control 100%;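 active = mean percent activation of the reporter above a cutoff set as the average over tested compounds plus their standard deviation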
hcDAF12 ag – H. contortus DAF-12 receptor agonists, confirmation, cell-based, luminescence, HEK293, lit1-tk-luc, triplicate | AID 743032, 2013 | activation, % at 6.8 µM | hit rate 61% among 3,400 | HEK293 hcDAF-12 lit1-tk-luc reporter; % of Δ7-dafachronic acid response | shares compounds with hcDAF-12 act;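 active = mean activation across triplicate tests above the threshold derived from the earlier primary screen, cut at about 5.5% in these data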
Of the large screens only hits and unclear results are named; the others gave an inactive call (follow-up assays come after a bar, where shown). In the library only some 4.8% were active in any assay of this set; here they are far more common.

COc1ccccc1C(=O)NC(=S)Nc1cccnc1Cl	ssDAF12 agonist 1.2, hcDAF-12 act 8.1 | LXR ag inactive | hcDAF12 ag 19.5
C=CCC12C=C(OC)C(=O)C(C1=O)C1c3ccccc3CC12 (configuration not stated)	none (no result: DAX1 inh-2)
COc1cccc(C=NNC(=O)CSc2nc3ccccc3[nH]2)c1O	none (no result: DAX1 inh-2)
Brc1ccc(-c2csc(N3CCC(c4nn[nH]n4)CC3)n2)cc1	none (no result: DAX1 inh-1, DAX1 inh-2, SMARCA2 activ)
CCOC(=O)Nc1sc2c(c1C(N)=O)CCC(C)C2 (configuration not stated)	none
c1csc(-c2nc3ccccc3[nH]2)c1	none
CCCCOCCCNC(=O)C[C@H]1C[C@@]2(C(=O)OC)C(=C[C@H](C3CCCC3)O[C@@H]2C)N(Cc2cccc3ccccc23)C1=O	none (no result: DAX1 inh-2)
CC(=O)/C(=N\Nc1ccccc1)Sc1nncn1C	hcDAF-12 act 8.4 | LXR ag inactive | hcDAF12 ag inactive
CNC(=S)Nc1ccc([N+](=O)[O-])cc1C	none
COc1ccccc1NC(=S)Nc1ccccn1	none
Cc1ccc(S(=O)(=O)n2ccc(-c3c(-c4ccc(F)cc4)noc3C)n2)cc1	none (no result: DAX1 inh-2)
N/C(=N\OC(=O)C1CCCCC1)c1ccncc1	none
CC(c1ccccc1)N1CC[C@H]2C=CC[C@@H](C(=O)Nc3cccc(Cl)c3)[C@H]2C1=O (some centres not stated)	none (no result: DAX1 inh-1, DAX1 inh-2, SMARCA2 activ)
Cc1ccc(C(=O)Nc2ccc(C(=O)N/N=C/c3c[nH]c4ccccc34)cc2)cc1	hcDAF-12 act 7.3 | LXR ag inactive | hcDAF12 ag 7.2
Cn1cc(C(=O)Nc2ccccn2)c(=O)c2ccccc21	ssDAF12 agonist 1.7, hcDAF-12 act 7.0 | LXR ag inactive | hcDAF12 ag 12
O=C(CSc1nnc(-c2ccccc2F)o1)N1CCCC1	none
O=C(Nc1ccc(Cl)c(Cl)c1)C1CCCN(c2nnc(-n3cccc3)s2)C1 (configuration not stated)	none (no result: DAX1 inh-2)
CCOC(=O)C1CCN(C(=O)C(Cc2ccc3c(c2)OCO3)NC(C)=O)CC1 (configuration not stated)	none (no result: DAX1 inh-2)
CCCC1CCC2(CC1)CCC2OC(=O)Nc1ccc(C)cc1 (configuration not stated)	none (no result: DAX1 inh-1, DAX1 inh-2, SMARCA2 activ)
O=c1c2ccccc2cnn1-c1ccc(Cl)cc1	hgDAF12 agonist 17, ssDAF12 agonist 1.9, hcDAF-12 act 12 | LXR ag inactive | hcDAF12 ag 10
O=C(Nc1ccsc1C(=O)O)c1cccc(Oc2ccccc2)c1	hgDAF12 agonist 13.2, hcDAF-12 act 7.8 | LXR ag inactive | hcDAF12 ag 7.3
COc1ccc(CNC(=O)C(=O)c2cn(CC(=O)N3CCCC3)c3ccccc23)cc1	hcDAF-12 act 7.2 | LXR ag inactive | hcDAF12 ag inactive
O=C(Nc1ccc(Cl)cn1)c1ccc2ccccc2n1	ssDAF12 agonist 1.4, hcDAF-12 act 7.8 | LXR ag inactive | hcDAF12 ag 16.7

High-throughput results (PubChem)
